# PubChem BioAssay (Tox21)
# Results filed as inconclusive are left out. Calls of active or inactive are those of the source. The call rests on the fitted dose curve; in most records, active means well fitted cell-killing curve with a large enough effect in the repeat runs; inconclusive means weak or mixed curves, or effect the other way; inactive means flat fitted curve, though single readings scatter.
# Experiment: qHTS RealTime-Glo MT Cell Viability Assay in HEK293 cells - 24 hour (AID 1224886); further: top concentration of the series differs between compounds; nearly all actives have a fitted effect of over 50% in size
# Conditions: RealTime-Glo luminescence; series mostly up to 76.8 µM; activity change, negative = cytotoxicity: at the top concentration
# Description: National Center for Advancing Translational Sciences [NCATS]
# NIH Chemical Genomics Center [NCGC]
# U.S. Environmental Protection Agency [EPA]
# National Institutes of Environmental Health Sciences [NIEHS]
# National Toxicology Program [NTP]
# U.S. Food and Drug Administration [FDA]
# Measure of cell viability is critical in the cell-base assay. Analysis of cell viability is necessary for the characterization of cell responses to cytotoxic drugs and environmental stress. A RealTime-Glo MT Cell Viability Assay to monitor cell viability in real time of continues cell culture during 40 hours of compound treatment was used to screen Tox21 10K library compounds in Hek293 cells. The RealTime-Glo MT Cell Viability Assay is a nonlytic, homogeneous, bioluminescent method to measure cell viability in real time using a simple, plate-based method. The assay involves adding NanoLuc luciferase and a cell-permeant prosubstrate to cells in culture. Viable cells reduce the proprietary prosubstrate to generate a substrate for NanoLuc luciferase. This substrate diffuses from cells into the surrounding culture medium, where it is rapidly used by the NanoLuc Enzyme to produce a luminescent signal. The signal correlates with the number of viable cells, making the assay well suited for cytotoxicity studies.
# Tox21 Assay Protocol Summary:
# The mixture of Hek293 cell suspension and reagents were dispensed at 600cells/6 ul/well in 1536-well tissue culture treated black solid bottom plates using a Multidrop dispenser. After the assay plates were incubated at a 37 C/5% CO2 incubator for 5 hours, 23 nL of compounds dissolved in DMSO, positive and negative controls was transferred to the assay plate by a pintool work station. The plates were incubated at 37 C for 40 hours. The luminescence intensity were measured at 0h, 8h, 16h, 24h, 32h and 40h time points using ViewLux plate reader during compound treatment.
# On the % scale 0 is the no-effect control and ±100 the full control effect.
row,SMILES,"activity change, negative = cytotoxicity"
1,COC(=O)c1ccc(C(=O)O)cc1,4.01% (inactive)
2,CC(=O)c1ccc(O)c(C(N)=O)c1,3.24% [at 35.3 µM] (inactive)
3,C=CCn1cc[n+](C)c1,-5.74% (inactive)
4,C[C@@H]1CCC[C@H](C)N1CCCC(O)(c1ccccc1)c1ccccn1 (stereo not given in full),-0.866% [at 35.3 µM] (inactive)
5,O=S(=O)(O)CC(O)CCl (stereo not given),-2.26% (inactive)
6,CC(C)C[P+](C)(CC(C)C)CC(C)C,-10.5% (inactive)
7,Cc1cc(C)c(C)c(C)c1,-10.5% (inactive)
8,C=C(C)C(=O)OCCOC1CC2CC1C1C=CCC21 (stereo not given),-1.55% (inactive)
9,COc1cc(OC)cc(OC)c1,2.84% [at 35.3 µM] (inactive)
10,CCCC[O][Al]([O]CCCC)[O]CCCC,2.41% (inactive)
11,O=C(O)CCC(=O)Nc1ccc(S(=O)(=O)Nc2nccs2)cc1,-0.907% [at 35.3 µM] (inactive)
12,N#CC1(N)CCCCC1,14.7% (inactive)
13,C=CC(=O)CC,-0.217% (inactive)
14,CCc1ncc(C)[nH]1,1.74% (inactive)
15,O=C1c2ccccc2C(=O)N1CO,-6.34% (inactive)
16,CCO/C=C1\N=C(c2ccccc2)OC1=O,18.8% (inactive)
17,CCN1CCN(C(=O)N[C@@H](C(=O)N[C@@H]2C(=O)N3[C@@H]2SC(C)(C)[C@H]3C(=O)O)c2ccccc2)C(=O)C1=O,7.45% [at 35.3 µM] (inactive)
18,CC(C)C(=O)Nc1cccc(C2CN3CCSC3=N2)c1 (stereo not given),-0.542% [at 35.3 µM] (inactive)
19,O=C1CC2(CCCC2)CC(=O)N1CCNCC1COc2ccccc2O1 (stereo not given),-3.05% [at 35.3 µM] (inactive)
20,CCCCC(CC)CCC(CC(C)C)OS(=O)(=O)O (stereo not given),4.62% (inactive)

row,SMILES,"activity change, negative = cytotoxicity"
1,COC(=O)N/N=C/c1c[n+]([O-])c2ccccc2[n+]1[O-],6.02% [at 35.3 µM] (inactive)
2,C[C@@H]1NC(=O)[C@@H](N)CNC(=O)[C@H](C2CCNC(N)=N2)NC(=O)/C(=C/NC(N)=O)NC(=O)[C@H](CNC(=O)C[C@@H](N)CCCN)NC1=O (stereo not given in full),0.653% [at 0.29 µM] (inactive)
3,C/C(Cl)=C/CCl,12% (inactive)
4,COc1cc(S(N)(=O)=O)cc(C(=O)O)c1OC,1.71% [at 35.3 µM] (inactive)
5,CCCCOCCCC,4.23% (inactive)
6,CC(=O)SC[C@@H](C)C(=O)N1CCC[C@H]1C(=O)N[C@@H](Cc1ccccc1)C(=O)O,1.12% [at 35.3 µM] (inactive)
7,CC(C)(C)C(=O)NCCCC(=O)O,3.8% [at 35.3 µM] (inactive)
8,CCOC(=O)[C@H](CCc1ccccc1)N[C@H]1CS[C@H](c2cccs2)CN(CC(=O)O)C1=O,-0.795% [at 35.3 µM] (inactive)
9,N#Cc1ccccc1C#N,5.14% (inactive)
10,c1coc(Cn2cccc2)c1,3.03% (inactive)
11,OCCC(F)(F)C(F)(F)C(F)(F)C(F)(F)C(F)(F)C(F)(F)F,0.41% (inactive)
12,CCN(CC)CC,-12.7% (inactive)
13,CCOC(=O)CC,15.8% (inactive)
14,CCCCC(O)/C=C(C)/C=C/C=C/C(=O)N1CCCC1=O (stereo not given),8% [at 35.3 µM] (inactive)
15,Clc1ccc2c(c1)Nc1ccccc1S2,-23.1% [at 35.3 µM] (inactive)
16,CC(=O)Nc1ccc(OCCOCCOc2ccc(NC(C)=O)cc2)cc1,-1% [at 35.3 µM] (inactive)
17,N[C@H]1C(O)O[C@H](CO)[C@@H](O)[C@@H]1O (stereo not given in full),3.27% [at 35.3 µM] (inactive)
18,CC1(C)S[C@@H]2[C@H](NC(=O)Cc3ccccc3)C(=O)N2[C@H]1C(=O)O (tested in a mixture with another compound),1.16% [at 35.3 µM] (inactive)
19,CCCCCCCCCCCCCCCCN(C)C,5.99% [at 6.97 µM] (inactive)
20,O=C1CCCc2c(O)cccc21,2.33% [at 35.3 µM] (inactive)
